Screening data: PubChem, National Center for Advancing Translational Sciences (NCATS)
Most compounds without a hit are left out; they make up all but 21% or so of the library.
HCMV inh – blocks human cytomegalovirus replication | HFF cells, HCMV-luciferase reporter, 72 h; hits give low values | activity change, negative = inhibition, % at 57.5 µM | 4.5% of 410,000 active | AID 1259415; in the data active = activity change below about -60%; inconclusive = no clear call, values can overlap the other calls; inactive = above about -39%
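Steps: HFFs plated, 16 h 37C; compounds added; HCMV-luciferase added to MOI 1 PFU/cell; 72 h 37C; OneGlo reagent, 5 min room temperature; luminescence read, normalized to controls.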
Shiga toxin inh – inhibitors of Shiga toxin in Vero cells; Vero cells, Shiga toxin protein synthesis inhibition reporter; 9.2% of 290,000 active; AID 2315; inhibition, % at 38.7 µM; in the data active = inhibition mostly above about 28%, no sharp cut-off; inactive = mostly below about 43%
HCV inh – inhibitors of hepatitis C virus infection. 3.4% of 340,000 active. Huh7.5.1 HCVcc-Cre infection, luciferase reporter, 44 h. Potency, µM (doses to about 41.8 µM), usual class: inhibitors. AID 651820
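A cell-based infection assay in which seeded cells (1,000 per well) receive test compound after 4 h, are inoculated with HCVcc-Cre at approximately 0.5 moi, and are incubated 44 h before luminescence detection.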
Cycloheximide cs – counter-screen for Shiga toxin inhibitors: cycloheximide protein synthesis inhibition | cell reporter, cycloheximide protein synthesis inhibition counterscreen | max response, % | 12% of 300,000 active | AID 2314; in the data active = max response mostly above about 13%, no sharp cut-off; inactive = mostly below about 14%; also: read at 38.3 µM for the half of the compounds with a filed dose
Pf growth 96h – P. falciparum growth inhibition at 96 hour, primary screen for plastid delayed-death inhibitors. Potency, µM (titrated, usually from 28.7 µM), actives largely listed as inhibitors. P. falciparum luciferase reporter growth, 96 h. AID 504834. 6.9% of 320,000 active
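Infected RBCs, 2% Hct / 0.05% parasitemia final; luciferase-reporter P. falciparum; cpd 96 h, 37 C, 5% CO2; luciferase detection reagent; luminescence.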
Pf growth 48h – inhibits P. falciparum growth in the first generation, 48 h | 5.9% of 310,000 active | P. falciparum luciferase growth in erythrocytes, 48 h | Potency, µM (titrated, usually from 28.7 µM), hits mostly inhibitors | AID 504832
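Compounds are pin-transferred into medium, infected erythrocytes (2% hematocrit, 0.1% parasitemia final) are added, and plates sit one parasite generation at 37 C in 5% CO2. Detection reagent is then added and luminescence measured.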
Hits are given with their value; 0 = inactive; ? = inconclusive; - = no result shown. Unless noted, calls follow the shape of the dose curve; as a rule, active = well fitted inhibition curve with a large enough effect; inconclusive = small, poorly fitted or top-dose-only effect, or another doubt; inactive = no such curve, though single readings can be large or run the other way.

SMILES | HCMV inh | Shiga toxin inh | HCV inh | Cycloheximide cs | Pf growth 96h | Pf growth 48h
COc1ccc(-n2c(SCC(=O)c3ccccc3)nc3c([nH]c4ccccc43)c2=O)cc1 | 0 | - | - | - | - | -
Cc1ccc(S(=O)(=O)n2nc(C)c(S(=O)(=O)N3CCCCCC3)c2C)cc1C | 0 | - | - | - | - | -
CC(=O)Nc1ccc(C(=O)OCC(=O)NCc2ccc3c(c2)OCO3)cc1 | 0 | - | 0 | - | - | -
Cc1cccc(C(=O)NC(=S)NC(C)c2ccccc2)c1 (centres undefined) | 0 | - | 0 | - | - | -
CN(Cc1ccccc1)C(=O)c1cccc(NC(=O)Cc2ccc(NC(=O)C3CCN(C(=O)CCc4ccccc4)CC3)cc2)c1 | -91 | - | 2.2µM | - | - | -
O=C(Nc1cccnc1)Nc1ccccn1 | 0 | 0 | 0 | 0 | 0 | 0
COc1ccc(NC2=C(NCCO)C(=O)c3ccccc3C2=O)cc1 | 0 | 81 | ? | 53 | ? | 7.4µM
COc1ccc(CN2CCN(C(=O)c3ccco3)CC2)cc1OCc1ccccc1 | 0 | 0 | ? | 0 | 0.093µM | ?
Cc1ccnc(Nc2nc(-c3ccc(F)cc3)cs2)c1 | 0 | 100 | ? | 50 | ? | 0
COc1ccc(NC2CCCN(C(=O)c3ccc(C(C)=O)cc3)C2)cc1 (centres undefined) | 0 | 0 | 0 | 0 | 0 | 0
Cc1csc(NC(=O)CCSCCc2ccccn2)n1 | 0 | 0 | 0 | 0 | 9.3µM | -
c1ccc(-c2nnc(-c3ccco3)o2)cc1 | 0 | 115 | 0 | 43 | 0 | 0
CCOc1ccc(NC(=O)c2ccc3[nH]c(C)c(C)c3c2)cc1 | 0 | - | - | - | - | -
CC1(C(=O)Nc2ccc3ccccc3c2)CCc2nc3ccccc3n21 (centres undefined) | 0 | - | - | - | - | -
CCOC(=O)c1cc2[nH]c3ccccc3c2[n+](-c2ccc([N+](=O)[O-])cc2)c1C | 0 | 0 | 0 | 0 | ? | 2.6µM
COCCN(CC(=O)Nc1cccc(C)c1C)C(=O)Cc1ccsc1 | ? | - | 0 | - | - | -
CC(C)Nc1nc(-c2cccnc2)nc(-c2ccccc2)c1C#N | - | 0 | ? | 0 | ? | 8.3µM
CCCS(=O)(=O)NCc1cn2cccc(C)c2n1 | 0 | 0 | 0 | 0 | 0 | 0
O=C(Oc1c(-c2ccccc2)oc2ccccc2c1=O)c1ccccc1 | -82 | 0 | 0 | 0 | ? | 0
Cc1ccc(C(=O)OCC(=O)NCc2ccccc2)cc1S(=O)(=O)N1CCCCC1 | 0 | - | 0 | - | ? | ?
COC(=O)C1CCN(C2=C(NS(=O)(=O)c3ccc(Cl)cc3)C(=O)c3ccccc3C2=O)CC1 | ? | 0 | 0 | 0 | ? | ?
Cc1cc(C)nc(N/N=C/C(Cl)=C/c2ccccc2)n1 | 0 | 50 | ? | 30 | 3.7µM | -
COc1ccc(Cl)cc1NC(=O)C1CCCN(c2ncnc3c2nc2n3CCCCC2)C1 (centres undefined) | 0 | 0 | ? | 0 | ? | ?
COC(=O)c1c(NC(=O)Cc2coc3ccc(C(C)C)cc23)sc2c1CCC2 | 0 | - | - | - | - | -
CCCCn1c(N)c(N(CC(C)C)C(=O)c2ccc(-c3ccc(C(C)=O)cc3)o2)c(=O)[nH]c1=O | 0 | - | 0 | - | 0 | 0
SMILES | HCMV inh | Shiga toxin inh | HCV inh | Cycloheximide cs | Pf growth 96h | Pf growth 48h
Cc1ccc(O)c(NC(=O)c2cccc(S(=O)(=O)N3CCCCC3)c2)c1 | 0 | 0 | 11.2µM | 0 | - | ?
COc1ccc(S(=O)(=O)N2CCc3ccccc32)cc1C(=O)Nc1ccc(C(N)=O)cc1 | 0 | - | ? | - | 7.4µM | ?
Cc1cccc(Oc2nc(-c3ccncc3)nc3ccccc23)c1 | 0 | 0 | 7.1µM | 0 | 1.5µM | 1.7µM
COC(=O)N/N=C(\C)c1ccc(Br)cc1 | 0 | 0 | 0 | 0 | 0 | -
Cc1cccc(NC(=O)CCn2nc(-c3ccccc3)c3ccccc3c2=O)c1 | 0 | - | - | - | - | -
COc1ccc(CNS(=O)(=O)c2ccc3c(c2)C(C)(C)C(=O)N3C)cc1OC | 0 | - | - | - | - | -
O=C(Nc1ccc2ccccc2c1)c1nn(C23CC4CC(CC(C4)C2)C3)cc1Br | 0 | 0 | 0 | 0 | ? | ?
CC(C)CCCN1CCN=C1N(C)C | -74 | 0 | 0 | 0 | 0 | 0
CCN(CC)C(=O)c1ccc(NC(=O)CCn2nc(-c3ccc(C)cc3)c3ccccc3c2=O)cc1 | -65.4 | - | - | - | - | -
CCOc1ccc(CCN2C(=S)N([C@@H](CC(C)C)CN3CCC[C@@H]3CN3C(=S)NC[C@@H]3CC(C)C)C[C@@H]2Cc2ccc(O)cc2)cc1 | -98 | - | - | - | - | -
O=C(Nc1ccc(F)cc1F)c1ccc(-n2cncn2)nc1 | 0 | 0 | 0 | 0 | 0 | 0
c1ccc(CSc2nc3ncncc3[nH]2)cc1 | ? | 0 | 0 | 0 | 0 | 0
